In PubChem BioAssay (Tox21) one finds Potency and outcome data, which are given here for 12 compounds.

“And” between values parts separate entries of the source, which are not always exact repeats. Identical values can stand only once. Results filed as inconclusive are left out. Some structures have more than one record in an assay (separate samples or runs), and their calls can disagree. The source made the active and inactive calls. Unless noted, calls follow the shape of the dose curve; as a rule, active = well fitted curve in the direction sought with a large enough effect in the repeat runs; inconclusive = weak or mixed curves; inactive = no such curve, though single readings can be large; an effect the other way counts as inactive or inconclusive.

The nature of assay [1]: qHTS assay to test for compound auto fluorescence at 535 nm (green) in HEK293 cells (AID 720680). For orientation: Quantitative high-throughput screening tests each substance at several concentrations.
Assay [2] can be described thus: qHTS assay to test for compound auto fluorescence at 460 nm (blue) in HEK293 cell free culture (AID 720681). A digest of the protocol:
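Blue fluorescence (Ex 405/Em 460 nm, triamterene-equivalent) was read immediately after pin transfer of compound or DMSO into medium (DMEM, 10% FBS) without cells.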

The nature of assay [3]: qHTS assay to test for compound auto fluorescence at 535 nm (green) in HEK293 cell free culture (AID 720682). A digest of the protocol: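 No cells present: wells hold DMEM supplemented with 10% FBS, into which compound or vehicle is pinned. Green emission is then recorded (485 nm excitation, 535 nm emission) and scaled to fluorescein.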
A short description of assay [4]: qHTS assay to test for compound auto fluorescence at 590 nm (red) in HEK293 cell free culture (AID 720683). A digest of the protocol: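 Red-channel autofluorescence of compounds in culture medium (DMEM, 10% FBS), no cells, measured at 540/590 nm. Rose Bengal sodium is the reference fluorophore for equivalence.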
The nature of assay [5]: qHTS assay to test for compound auto fluorescence at 590 nm (red) in HepG2 cell free culture (AID 720684). A digest of the protocol:
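Steps: dispense MEM/10% FBS medium, no cells; pin compound or DMSO vehicle; read red channel, Ex/Em 540/590 nm. Output given as Rose Bengal sodium equivalents.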

A short description of assay [6]: qHTS assay to test for compound auto fluorescence at 460 nm (blue) in HepG2 cell free culture (AID 720685). A digest of the protocol: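 Compound (23 nL) or DMSO pinned into cell-free MEM with 10% FBS; blue fluorescence read at 405/460 nm excitation/emission, expressed as auto-fluorescence equivalency to triamterene.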
Assay [7] can be described thus: qHTS assay to test for compound auto fluorescence at 535 nm (green) in HepG2 cell free culture (AID 720686).
Assay [8] can be described thus: qHTS assay to test for compound auto fluorescence at 460 nm (blue) in HepG2 cells (AID 720687). A digest of the protocol: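 Blue-channel autofluorescence (Ex/Em 405/460 nm, triamterene-equivalent) was measured after 1 hr compound exposure at 37 C, 5% CO2. Cells were HepG2, plated overnight at 37 C in MEM plus 10% FBS.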
For assay [9], the target named is Glucocorticoid receptor (Homo sapiens) (UniProt P04150). Nature of the assay: qHTS assay to identify small molecule agonists of the glucocorticoid receptor (GR) signaling pathway (AID 720691; active = well fitted activation curve with a large enough effect in the signal ratio in the repeat runs, not every such curve was filed as active; the % refers to the signal ratio; also: potency is read from the fitted curve at half-maximal effect). A digest of the protocol: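 qHTS in GR-bla HeLa cells: 4 h settling at 37 C/5% CO2, 18 h compound incubation at 37 C, 2 h LiveBLAzer B/G FRET substrate at room temperature, fluorescence intensity measured.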
Chain of Glucocorticoid receptor (Homo sapiens) (P04150 whole entry, looked up): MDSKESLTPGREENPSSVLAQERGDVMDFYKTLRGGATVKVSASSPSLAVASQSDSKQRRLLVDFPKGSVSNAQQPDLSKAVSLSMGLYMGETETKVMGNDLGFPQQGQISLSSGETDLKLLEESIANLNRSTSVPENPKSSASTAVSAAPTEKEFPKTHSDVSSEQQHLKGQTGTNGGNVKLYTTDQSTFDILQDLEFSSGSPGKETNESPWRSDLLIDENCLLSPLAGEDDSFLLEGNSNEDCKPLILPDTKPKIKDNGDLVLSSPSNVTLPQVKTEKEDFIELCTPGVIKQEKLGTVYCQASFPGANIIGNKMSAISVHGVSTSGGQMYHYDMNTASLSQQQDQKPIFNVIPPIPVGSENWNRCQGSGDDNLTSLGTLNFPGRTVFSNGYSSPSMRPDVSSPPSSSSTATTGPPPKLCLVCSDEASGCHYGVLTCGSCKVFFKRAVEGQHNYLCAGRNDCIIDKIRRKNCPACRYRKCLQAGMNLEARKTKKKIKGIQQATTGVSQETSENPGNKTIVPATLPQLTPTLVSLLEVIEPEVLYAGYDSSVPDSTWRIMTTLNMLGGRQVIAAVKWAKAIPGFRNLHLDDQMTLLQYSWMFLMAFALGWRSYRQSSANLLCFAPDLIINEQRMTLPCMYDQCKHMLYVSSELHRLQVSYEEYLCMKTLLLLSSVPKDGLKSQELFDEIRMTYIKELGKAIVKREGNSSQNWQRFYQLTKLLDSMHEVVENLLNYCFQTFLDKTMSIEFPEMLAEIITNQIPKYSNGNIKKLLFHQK

The target is the same in assay [10]. Nature of the assay: qHTS assay to identify small molecule antagonists of the glucocorticoid receptor (GR) signaling pathway (AID 720692; active = well fitted inhibition curve with a large enough effect in the signal ratio in the repeat runs, not every such curve was filed as active; the % refers to the signal ratio). In a few lines:
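Inhibition of glucocorticoid signalling is measured in HeLa cells with a GRE-controlled beta-lactamase reporter; cells are co-treated with compound and 5 nM dexamethasone (final) for 18 h before FRET substrate readout.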

Assay [11] is described as follows: qHTS assay to identify small molecule antagonists of the glucocorticoid receptor (GR) signaling pathway - cell viability counter screen (AID 720693). Also: nearly all actives have a fitted effect of over 55% in size.
Assay [12] is described as follows: qHTS assay for identifying genotoxic compounds that show differential cytotoxicity against isogenic chicken DT40 cell lines with known DNA damage response pathways - wild type cell line (AID 743012). Also: nearly all actives have a fitted effect of over 60% in size. Also: potency is read from the fitted curve at half-maximal effect. In a few lines:
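First, wild type DT40 cells were plated at 300 per well and equilibrated about 0.5 h at 37 C/5% CO2. Next, compounds in DMSO were added and exposure lasted 40 h. Finally, CellTiter-Glo was added for 30 min at room temperature and luminescence recorded.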

Assay [13] is described as follows: qHTS assay for identifying genotoxic compounds that show differential cytotoxicity against isogenic chicken DT40 cell lines with known DNA damage response pathways - Rev3 mutant cell line (AID 743014). Also: nearly all actives have a fitted effect of over 55% in size. Also: potency is read from the fitted curve at half-maximal effect.
Assay [14] in a line: qHTS assay for identifying genotoxic compounds that show differential cytotoxicity against isogenic chicken DT40 cell lines with known DNA damage response pathways - Rad54/Ku70 mutant cell line (AID 743015). Also: nearly all actives have a fitted effect of over 60% in size. Also: potency is read from the fitted curve at half-maximal effect.
Assay [15] is described as follows: qHTS assay to identify small molecule antagonists of the androgen receptor (AR) signaling pathway - cell viability counter screen (AID 743033; also: nearly all actives have a fitted effect of over 45% in size; also: potency is read from the fitted curve at half-maximal effect).
Assay [16] is described as follows: qHTS assay to identify small molecule antagonists of the androgen receptor (AR) signaling pathway using the MDA cell line - cell viability counter screen (AID 743041; also: nearly all actives have a fitted effect of over 45% in size). In a few lines: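 Cells were plated at 3,000 per well and left 5 h. Compounds in DMSO were then pinned in, followed by R1881. After 16 h at 37C, CellTiter-Fluor fluorescence gave viability.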
Assay [17] in a line: qHTS assay to identify small molecule antagonists of the thyroid receptor (TR) signaling pathway - cell viability counter screen (AID 743064). Also: nearly all actives have a fitted effect of over 50% in size. Also: potency is read from the fitted curve at half-maximal effect. A digest of the protocol:
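Rat GH3 pituitary tumor cells stably expressing two TR response elements driving luciferase were plated, rested 4 h, then dosed with library compounds and T3 (1 nM final). After 23.5 h at 37 °C, CellTiter-Fluor was added for 30 min and fluorescence recorded.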

Assay [18] deals with Androgen receptor (Homo sapiens) (UniProt P10275). Nature of the assay: qHTS assay to identify small molecule agonists of the androgen receptor (AR) signaling pathway (AID 743036; active = well fitted activation curve with a large enough effect in the signal ratio in the repeat runs, with a control signal flat, not every such curve was filed as active; the % refers to the signal ratio). A digest of the protocol:
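Quantitative HTS of the Tox21 10K library in HEK293 cells bearing a stably integrated UAS-controlled beta-lactamase reporter. Compound exposure lasted 16 h at 37C. Reporter activity was detected by FRET substrate fluorescence after 2 h at room temperature.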

The target is the same in assay [19]. Nature of the assay: qHTS assay to identify small molecule antagonists of the androgen receptor (AR) signaling pathway using the MDA cell line (AID 743042; also: nearly all actives have a fitted effect of over 55% in size; also: potency is read from the fitted curve at half-maximal effect). In a few lines:
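Antagonist mode: compounds plus R1881 agonist added to MDA-kb2 AR-luc cells, incubated 16 h at 37C. Luciferase reporter luminescence quantified, with multiplexed CellTiter-Fluor readout for cell viability.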

The nature of assay [20]: qHTS assay to identify small molecule antagonists of the thyroid receptor (TR) signaling pathway (AID 743065). Also: series mostly up to about 70 µM; nearly all actives have a fitted effect of over 55% in size. A digest of the protocol:
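Antagonism measured as loss of luciferase signal in GH3 cells stably carrying a TRE-luciferase reporter, co-treated with compound and T3 (1 nM final) for 23.5 h at 37 C. Viability was read in the same well by CellTiter-Fluor.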

Chain of Androgen receptor (Homo sapiens) (P10275 whole entry, looked up): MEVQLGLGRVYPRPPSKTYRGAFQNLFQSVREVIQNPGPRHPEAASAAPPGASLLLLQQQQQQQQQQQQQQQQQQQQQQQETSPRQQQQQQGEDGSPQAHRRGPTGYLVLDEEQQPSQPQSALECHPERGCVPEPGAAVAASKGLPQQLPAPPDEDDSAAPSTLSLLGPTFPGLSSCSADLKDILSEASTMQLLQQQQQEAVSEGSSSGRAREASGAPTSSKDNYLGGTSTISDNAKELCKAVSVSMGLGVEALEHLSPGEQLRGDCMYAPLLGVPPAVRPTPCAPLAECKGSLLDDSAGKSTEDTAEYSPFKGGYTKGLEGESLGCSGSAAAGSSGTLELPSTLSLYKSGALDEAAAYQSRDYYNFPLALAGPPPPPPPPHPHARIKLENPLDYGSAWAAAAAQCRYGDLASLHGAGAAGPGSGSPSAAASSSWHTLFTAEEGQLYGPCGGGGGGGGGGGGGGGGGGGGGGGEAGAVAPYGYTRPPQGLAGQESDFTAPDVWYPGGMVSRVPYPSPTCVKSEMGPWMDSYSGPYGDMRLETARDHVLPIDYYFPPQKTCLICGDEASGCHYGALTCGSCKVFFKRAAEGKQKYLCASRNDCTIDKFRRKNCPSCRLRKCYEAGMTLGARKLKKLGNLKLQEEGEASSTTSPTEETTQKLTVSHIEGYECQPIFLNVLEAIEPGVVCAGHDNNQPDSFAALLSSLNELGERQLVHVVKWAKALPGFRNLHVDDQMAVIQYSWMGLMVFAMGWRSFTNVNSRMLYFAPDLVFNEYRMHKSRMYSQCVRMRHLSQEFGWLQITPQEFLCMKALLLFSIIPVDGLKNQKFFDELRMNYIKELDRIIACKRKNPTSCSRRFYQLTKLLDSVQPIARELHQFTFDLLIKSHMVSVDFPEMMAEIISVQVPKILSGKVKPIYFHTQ

For the compound `Brc1cc(Oc2cc(Br)c(Br)c(Br)c2Br)c(Br)c(Br)c1Br`, the Potency entry in [1], in assay [3], in [4], in assay [5], in [7] and in assay [9] was “inactive” throughout. Besides, the Potency entry in assay [10], in assay [11], in [12], in [13], in [14] and in [15] was “inactive” in each case. Also, the Potency result in assay [16] and in assay [17] was “inactive” throughout. In addition, the compound was called inactive in assay [2], in assay [6] and in [8].

In the case of `CC(C)OC(=O)C(C)(C)Oc1ccc(C(=O)c2ccc(Cl)cc2)cc1`, the Potency entry in assay [1], in assay [3], in [4], in [5], in assay [7] and in assay [9] was “inactive” throughout. In addition, the Potency result in assay [10] and in assay [11] was “inactive” throughout. For the same compound, the outcome in [2], in assay [6], in assay [8] and in assay [18] was inactive. The Potency in assay [12] is 29.8 µM (active) and 12.2 µM (active); in [13], 24.3 µM (active); in [14], 15.4 µM (active); in assay [15], “inactive and 43.6 µM (active)”; in assay [19], “inactive and 48.6 µM (active)”.

For `c1ccc2c(c1)c1cccc3ccc4cccc2c4c31`, the Potency entry in [1], in assay [3], in assay [4], in [5], in [7] and in assay [10] was “inactive” throughout. Further, the Potency entry in assay [11], in [12], in [13], in [14], in assay [15] and in assay [16] was “inactive” each time. For the same compound, the Potency result in [19] and in assay [17] was “inactive” each time. Besides, the outcome in [2], in [6] and in assay [8] was inactive. Also, the Potency in [9] was 48.6 µM (active) and inactive.

With `COc1ccc(C(=O)CC(=O)c2ccc(C(C)(C)C)cc2)cc1`, the Potency entry in assay [1], in assay [3], in assay [4], in assay [5], in [7] and in [9] was “inactive” throughout. For the same compound, the Potency result in assay [10], in assay [11], in assay [12], in assay [13], in [14] and in assay [15] was “inactive” in each case. Moreover, in assay [16], the Potency entry is “inactive”. Further, the outcome in [2], in assay [6] and in [8] was inactive. Further, the Potency in [17] was 26.6 µM (active) and 65.8 µM (active).

For the compound `O=P(O)(O)O`, the Potency result in [1], in assay [3], in assay [4], in assay [5], in [7] and in [9] was “inactive” in each case. Moreover, the Potency entry in [10], in assay [11], in [12], in [13], in [14] and in assay [15] was “inactive” throughout. Also, the Potency entry in assay [16], in assay [17] and in [20] was “inactive” each time. The call in [2], in [6] and in assay [8] was inactive.

With `CCCCC(CC)COC(=O)c1ccc(N(C)C)cc1` (configuration not stated), the Potency result in [1], in [3], in [4], in assay [5], in [7] and in assay [9] was “inactive” throughout. Moreover, the Potency result in [10], in [11], in [12], in assay [15], in assay [16] and in assay [17] was “inactive” throughout. For the same compound, the outcome in assay [2], in assay [6] and in [8] was inactive. For the same compound, the Potency entry in assay [13] was “inactive and 54.5 µM (active)”; in [14], “inactive and 43.3 µM (active)”.

With `CCC(C)(O)CCCC(C)C` (configuration not stated), the Potency entry in assay [1], in assay [3], in assay [4], in assay [5], in assay [7] and in assay [9] was “inactive” throughout. The Potency entry in [10], in [11], in [12], in assay [13], in [14] and in assay [15] was “inactive” throughout. Further, the Potency entry in assay [16] and in assay [20] was “inactive” each time. Besides, the call in [2], in [6] and in assay [8] was inactive.

Consider `CCCCOCCOCCO`, for which the Potency result in [1], in assay [3], in [4], in assay [5], in assay [7] and in [9] was “inactive” in each case. The Potency entry in [10], in assay [11], in assay [12], in assay [13], in [14] and in assay [15] was “inactive” throughout. For the same compound, the Potency result in assay [16] and in assay [17] was “inactive” in each case. Moreover, the compound was classed as inactive in assay [2], in assay [6] and in [8].

Regarding `COC(=O)CCC(=O)OC`, the Potency entry in [1], in [3], in [4], in [5], in assay [7] and in assay [9] was “inactive” each time. Further, the Potency result in [10], in [11], in [12], in [14], in [15] and in assay [16] was “inactive” each time. In addition, the Potency result in assay [17] and in assay [20] was “inactive” in each case. Further, the outcome in [2], in assay [6] and in assay [8] was inactive.

For the compound `CN1C(C(=O)Nc2ccccn2)=C(O)c2ccccc2S1(=O)=O`, the Potency result in assay [1], in assay [3], in assay [4], in [5], in assay [7] and in assay [9] was “inactive” each time. Besides, the Potency result in assay [10], in assay [11], in assay [12], in assay [13], in [14] and in assay [15] was “inactive” in each case. For the same compound, the Potency entry in [16], in [17] and in assay [20] was “inactive” each time. Also, the compound was classed as inactive in assay [2], in assay [6] and in [8].

In the case of `OC[C@H]1O[C@@H]2O[C@H]3[C@H](O)[C@@H](O)[C@@H](O[C@H]4[C@H](O)[C@@H](O)[C@@H](O[C@H]5[C@H](O)[C@@H](O)[C@@H](O[C@H]6[C@H](O)[C@@H](O)[C@@H](O[C@H]7[C@H](O)[C@@H](O)[C@@H](O[C@H]8[C@H](O)[C@@H](O)[C@@H](O[C@H]1[C@H](O)[C@H]2O)O[C@@H]8CO)O[C@@H]7CO)O[C@@H]6CO)O[C@@H]5CO)O[C@@H]4CO)O[C@@H]3CO`, the Potency entry in assay [1], in assay [3], in assay [4], in assay [5], in [7] and in assay [9] was “inactive” in each case. Also, the Potency result in [10], in assay [11], in [12], in assay [14], in assay [15] and in assay [16] was “inactive” each time. Also, the Potency entry in assay [17] was “inactive”. Also, the call in assay [2], in assay [6] and in assay [8] was inactive.

As for `C/C=C/C(=O)O`, the Potency entry in assay [1], in assay [3], in assay [4], in assay [5], in [7] and in assay [9] was “inactive” throughout. In addition, the Potency result in assay [10], in assay [11], in [12], in assay [13], in assay [14] and in assay [15] was “inactive” each time. Further, the Potency result in assay [16], in assay [17] and in [20] was “inactive” throughout. In addition, the compound was classed as inactive in [2], in assay [6] and in assay [8].
